# Records with an inconclusive call do not appear. Active and inactive are the calls of the source. How the source made its calls, unless noted: active means hit-call score of the fitted dose curve at least 0.9, where 1 is the maximum; inconclusive means response in the unintended direction; inactive means score below 0.9.
# What was measured:
# [1] = biological target: Bile acid receptor (Homo sapiens) (UniProt Q96RI1); test: ATG_FXR_TRANS: Attagene TRANS-FACTORIAL HepG2 Assay for Farnesoid X Receptor (FXR) (AID 2282979); conditions: HepG2 Attagene TRANS FXR-GAL4 reporter transcription;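 further: hits raise reporter mRNA above DMSO so AC50 marks FXR activation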
# Procedure, shortened: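 Transient transfection of HepG2 with multiplexed GAL4-UAS reporter units; exogenous FXR-GAL4 chimera. Dose 24 h → TriZol RNA → oligo(dT) RT → PCR, 6-FAM primer extension, HpaI cut → CE. Gain vs DMSO.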
# [2] = CCTE_Harrill_HTTr_CellCount_MCF7: CCTE's Cell Proliferation Assessment for the High-Throughput Transcriptomics (HTTr) Platform, Harrill Lab (AID 2284012);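 further: count of Hoechst-stained nuclei per well by high-content imaging in MCF-7 cells; cells exposed to compound for six hours; intended direction is loss of nuclei count meaning fewer cells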
# Procedure, shortened: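 Readout: Hoechst nuclear count by high-content imaging. MCF-7, 8-point dilution series, 6 h exposure. Bidirectional fit vs DMSO baseline.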
# [3] = biological target: Estrogen receptor beta (Homo sapiens) (UniProt Q92731); test: OT_ER_ERbERb_0480: Odyssey Thera (OT) 8-hour HEK293T Protein-Complementation Assay for Estrogen Receptor-beta/-beta Homodimer (AID 2283357);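 further: active means signal gain over DMSO baseline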
# Procedure, shortened: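 ER-beta LBD homodimer PCA stably expressed in HEK293T; 8 h compound exposure, then formaldehyde fixation and Draq5 staining. Gain in nuclear/cytoplasmic fluorescence intensity versus DMSO vehicle, read on laser scanning cytometer.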
# [4] = biological target: Estrogen receptor beta (Homo sapiens) (UniProt Q92731); test: OT_ER_ERbERb_1440: Odyssey Thera (OT) 24-hour HEK293T Protein-Complementation Assay for Estrogen Receptor-beta/-beta Homodimer (AID 2283380);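 further: scored as signal increase over DMSO baseline for both agonists and antagonists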
# Procedure, shortened: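 Fluorescence increase, nuclear for agonists or whole-cell for antagonists, relative to DMSO vehicle, quantified by laser scanning cytometer after fixation and Draq5 staining. Readout from 24 h treatment of HEK293T cells carrying complementation-paired ER beta LBD (aa 310-547).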
# [5] = biological target: Retinoic acid receptor RXR-alpha (Homo sapiens) (UniProt P19793); test: OT_NURR1_NURR1RXRa_1440: Odyssey Thera (OT) 24-hour HEK293T Protein Complementation Assay for Nurr1/retinoid X receptor (RXR) (AID 2283386)
# Procedure, shortened: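 Fluorescence PCA read-out; HEK293T; 24 h post-dose; bait/prey fused to reporter fragments; gain-of-signal fit vs DMSO negative control.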
# [6] = ACEA_AR_antagonist_AUC_viability: ACEA Biosciences xCELLigence Real-Time Cell Analysis on Androgen Receptor Antagonism for Viability (AID 2283776);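 further: 22Rv1 human prostate cancer cells growing on impedance electrode plates; area under impedance growth curve at 80 h after dosing as viability; hits lower the growth signal relative to DMSO meaning cytotoxicity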
# Procedure, shortened: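 Impedance read-out (RT-CES): area under growth curve at 80 h post-dose, loss of signal scored vs DMSO baseline. 22Rv1 cells; 8-pt 1:4 series, top 100 uM final, ≤0.5% DMSO; biological duplicate.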
# [7] = ACEA_AR_agonist_AUC_viability: ACEA Biosciences xCELLigence Real-Time Cell Analysis on Androgen Receptor Agonism for Viability (AID 2283775)
# Procedure, shortened: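 Viability endpoint from xCELLigence impedance in 22Rv1 prostate cells at 80 h. Eight-point series, 100 uM maximum final.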
# [8] = ATG_ERE_CIS: Attagene CIS-FACTORIAL HepG2 Assay for Estrogen Response Element (ERE) (AID 2282940; active means hit-call score of the fitted dose curve at least 0.9, where 1 is the maximum; inactive means score below 0.9); conditions: HepG2 ERE cis-reporter, Attagene RNA transcript; actives raise or lower the signal
# Procedure, shortened: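 HepG2 cells transiently transfected with cis-promoter-driven multiplexed reporter transcription units report endogenous TF activity. After 24 h compound exposure, reporter mRNA is quantified by RT-PCR with capillary electrophoresis fluorescence; bidirectional fitting versus DMSO baseline.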
# [9] = read-out: Pselectin, SELP (gene 6403); test: BSK_4H_Pselectin: BioMAP Diversity Plus: 4H Assay for Pselectin Biomarker Activity (AID 2283026; active means hit-call score of the fitted dose curve at least 0.9, where 1 is the maximum; inactive means score below 0.9); conditions: primary human endothelial cells (HUVEC); actives raise or lower the signal
# Procedure, shortened: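 HUVEC, 24 h chemical exposure; P-selectin read by ELISA. Bidirectional curve fit vs DMSO baseline; gain or loss of signal scored.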
# [10] = read-out: Macrophage colony-stimulating factor (MCSF), CSF1 (gene 1435); test: BSK_CASM3C_MCSF: BioMAP Diversity Plus: CASM3C Assay for Macrophage colony-stimulating factor (MCSF) Biomarker Activity (AID 2283044; active means hit-call score of the fitted dose curve at least 0.9, where 1 is the maximum; inactive means score below 0.9;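 further: M-CSF protein amount quantified by ELISA after 24 h exposure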); conditions: primary human coronary artery smooth muscle cells; actives raise or lower the signal
# [11] = read-out: Low-density lipoprotein receptor (LDLR), LDLR (gene 3949); test: BSK_CASM3C_LDLR: BioMAP Diversity Plus: CASM3C Assay for Low-density lipoprotein receptor (LDLR) Biomarker Activity (AID 2283045; active means hit-call score of the fitted dose curve at least 0.9, where 1 is the maximum; inactive means score below 0.9;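 further: LDLR protein level on the cell surface quantified by ELISA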); conditions: primary human coronary artery smooth muscle cells; actives raise or lower the signal
# [12] = read-out: serum amyloid A (SAA), SAA1 (gene 6288); test: BSK_CASM3C_SAA: BioMAP Diversity Plus: CASM3C Assay for serum amyloid A (SAA) Biomarker Activity (AID 2283049; active means hit-call score of the fitted dose curve at least 0.9, where 1 is the maximum; inactive means score below 0.9;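 further: SAA protein level quantified by ELISA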); conditions: primary human coronary artery smooth muscle cells; actives raise or lower the signal
# [13] = read-out: Vascular cell adhesion molecule 1 (VCAM1), VCAM1 (gene 7412); test: BSK_CASM3C_VCAM1: BioMAP Diversity Plus: CASM3C Assay for Vascular cell adhesion molecule 1 (VCAM1) Biomarker Activity (AID 2283055; active means hit-call score of the fitted dose curve at least 0.9, where 1 is the maximum; inactive means score below 0.9;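 further: VCAM-1 protein level quantified by ELISA on the cells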); conditions: primary human coronary artery smooth muscle cells; actives raise or lower the signal
# [14] = read-out: Macrophage colony-stimulating factor (MCSF), CSF1 (gene 1435); test: BSK_hDFCGF_MCSF: BioMAP Diversity Plus: hDFCGF Assay for Macrophage colony-stimulating factor (MCSF) Biomarker Activity (AID 2283060; active means hit-call score of the fitted dose curve at least 0.9, where 1 is the maximum; inactive means score below 0.9); conditions: AC50: primary human foreskin fibroblasts, actives raise or lower the signal unless noted; outcome: primary human foreskin fibroblasts, actives raise or lower the signal unless noted
# Procedure, shortened: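 Primary human foreskin fibroblasts dosed with chemical; 24 h later, M-CSF quantified by ELISA; curves fitted in both directions vs DMSO negative control.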
# [15] = read-out: Monokine induced gamma interferon (MIG), CXCL9 (gene 4283); test: BSK_hDFCGF_MIG: BioMAP Diversity Plus: hDFCGF Assay for Monokine induced gamma interferon (MIG) Biomarker Activity (AID 2283063; active means hit-call score of the fitted dose curve at least 0.9, where 1 is the maximum; inactive means score below 0.9); conditions: primary human foreskin fibroblasts; actives raise or lower the signal
# Procedure, shortened: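 Chemicals were added to primary human foreskin fibroblast cultures, which were sampled 24 h later. MIG levels were then quantified by ELISA and responses fitted in both directions relative to DMSO.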
# [16] = biological target: Retinoic acid receptor RXR-alpha (Homo sapiens) (UniProt P19793); test: OT_NURR1_NURR1RXRa_0480: Odyssey Thera (OT) 8-hour HEK293T Protein Complementation Assay for Nurr1/retinoid X receptor (RXR) (AID 2283385)
# Procedure, shortened: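 Read-out: fluorescence from protein-fragment complementation between Nurr1 and RXRα in human HEK293T cells, 8 h after dosing. DMSO served as negative control; increased signal counted as activity.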
# [17] = biological target: Steroid hormone receptor ERR1 (Homo sapiens) (UniProt P11474); test: ATG_ERRa_TRANS: Attagene TRANS-FACTORIAL HepG2 Assay for human Estrogen-Related Receptor alpha (ERRa) (AID 2282971); conditions: HepG2 Attagene TRANS reporter, ERRa transactivation
# Procedure, shortened: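 Reporter transcript induction was quantified by RT-PCR and capillary electrophoresis of FAM-labelled, HpaI-cut products after 24 h treatment of HepG2 cells carrying transiently transfected GAL4-UAS reporter units and an exogenous ERRa-Gal4 fusion; activity scored as increase over DMSO.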
# [18] = biological target: Aryl hydrocarbon receptor (Homo sapiens) (UniProt P35869); test: ATG_Ahr_CIS: Attagene CIS-FACTORIAL HepG2 Assay for human Aryl Hydrocarbon Receptor (Ahr) (AID 2282930; active means hit-call score of the fitted dose curve at least 0.9, where 1 is the maximum; inactive means score below 0.9); conditions: HepG2 AhR cis-factorial reporter transcription; actives raise or lower the signal
# Procedure, shortened: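 Transient MRTU transfection of HepG2 → 24 h compound exposure → total RNA, oligo(dT) RT → PCR, 6-FAM extension, HpaI cut → CE fluorescence. DMSO = baseline; bidirectional curve fit.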
# [19] = biological target: Peroxisome proliferator-activated receptor gamma (Homo sapiens) (UniProt P37231); test: OT_PPARg_PPARgSRC1_0480: Odyssey Thera (OT) 8-hour Protein-Complementation Assay for Peroxisome Proliferator-activated Receptor Gamma / SRC-1 Co-activator (AID 2283387);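 further: nuclear to cytoplasmic split Venus YFP fluorescence ratio reporting PPARg SRC-1 interaction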
# Procedure, shortened: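 Protein-fragment complementation of split Venus YFP reports PPARg/SRC-1 interaction in HEK293T (transfected 48 h before treatment), exposed 8 h. Readout: N/C fluorescence ratio at 488 nm from imaging, Draq5 for segmentation, positive fit relative to DMSO.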
# [20] = biological target: Peroxisome proliferator-activated receptor gamma (Homo sapiens) (UniProt P37231); test: OT_PPARg_PPARgSRC1_1440: Odyssey Thera (OT) 24-hour Protein-Complementation Assay for Peroxisome Proliferator-activated Receptor Gamma/ SRC-1 Co-activator (AID 2283388);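 further: nuclear to cytoplasmic ratio of reconstituted Venus YFP fluorescence in fixed imaged cells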
# Procedure, shortened: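 Protein-fragment complementation between PPARg and coactivator SRC-1 was measured by fluorescence imaging in transiently transfected HEK293T cells after 24 h treatment. Signal was quantified as N/C ratio in the 488 nm channel, with DMSO as negative control.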
# Bile acid receptor (Homo sapiens), sequence (Q96RI1 whole entry, looked up, the tested form may be a part): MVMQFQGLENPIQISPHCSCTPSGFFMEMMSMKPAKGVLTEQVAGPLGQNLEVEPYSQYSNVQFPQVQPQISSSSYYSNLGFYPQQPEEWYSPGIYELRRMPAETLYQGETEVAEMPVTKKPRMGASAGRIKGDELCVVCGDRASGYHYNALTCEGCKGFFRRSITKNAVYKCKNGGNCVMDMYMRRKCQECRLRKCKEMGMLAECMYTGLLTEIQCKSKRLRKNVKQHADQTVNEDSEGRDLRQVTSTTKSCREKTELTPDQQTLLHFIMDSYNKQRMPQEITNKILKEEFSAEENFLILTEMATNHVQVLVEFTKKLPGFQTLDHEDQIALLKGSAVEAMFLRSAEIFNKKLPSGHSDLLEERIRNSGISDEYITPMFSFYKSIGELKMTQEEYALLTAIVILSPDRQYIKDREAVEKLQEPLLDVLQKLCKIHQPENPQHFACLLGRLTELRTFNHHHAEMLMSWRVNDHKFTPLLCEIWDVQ
# Estrogen receptor beta (Homo sapiens), sequence (Q92731 whole entry, looked up, the tested form may be a part): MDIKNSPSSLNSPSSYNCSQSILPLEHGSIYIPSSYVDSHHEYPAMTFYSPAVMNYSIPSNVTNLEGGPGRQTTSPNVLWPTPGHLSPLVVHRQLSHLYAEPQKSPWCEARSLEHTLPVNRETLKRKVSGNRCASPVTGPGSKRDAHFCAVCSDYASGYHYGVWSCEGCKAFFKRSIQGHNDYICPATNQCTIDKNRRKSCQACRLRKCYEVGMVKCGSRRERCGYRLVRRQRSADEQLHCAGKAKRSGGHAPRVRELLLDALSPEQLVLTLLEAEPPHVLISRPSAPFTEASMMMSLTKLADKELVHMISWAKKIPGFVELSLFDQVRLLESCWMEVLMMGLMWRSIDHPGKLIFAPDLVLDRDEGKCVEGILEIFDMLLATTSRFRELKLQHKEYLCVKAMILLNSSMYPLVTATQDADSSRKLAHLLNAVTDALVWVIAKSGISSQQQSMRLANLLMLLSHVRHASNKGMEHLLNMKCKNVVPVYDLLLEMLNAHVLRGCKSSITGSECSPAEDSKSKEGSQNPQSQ
# Retinoic acid receptor RXR-alpha (Homo sapiens), sequence (P19793 whole entry, looked up, the tested form may be a part): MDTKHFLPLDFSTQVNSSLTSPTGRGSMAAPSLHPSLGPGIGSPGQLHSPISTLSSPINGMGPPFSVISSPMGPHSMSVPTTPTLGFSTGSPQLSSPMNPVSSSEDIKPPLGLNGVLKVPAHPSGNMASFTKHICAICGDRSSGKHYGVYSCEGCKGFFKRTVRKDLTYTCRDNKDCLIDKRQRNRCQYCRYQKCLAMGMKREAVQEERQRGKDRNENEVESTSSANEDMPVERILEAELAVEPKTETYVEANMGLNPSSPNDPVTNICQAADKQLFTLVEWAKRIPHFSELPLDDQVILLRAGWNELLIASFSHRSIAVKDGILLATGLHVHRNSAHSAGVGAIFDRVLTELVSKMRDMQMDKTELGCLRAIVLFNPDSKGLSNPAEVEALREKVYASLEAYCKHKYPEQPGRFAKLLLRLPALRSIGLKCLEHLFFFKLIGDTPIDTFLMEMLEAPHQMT
# Steroid hormone receptor ERR1 (Homo sapiens), sequence (P11474 whole entry, looked up, the tested form may be a part): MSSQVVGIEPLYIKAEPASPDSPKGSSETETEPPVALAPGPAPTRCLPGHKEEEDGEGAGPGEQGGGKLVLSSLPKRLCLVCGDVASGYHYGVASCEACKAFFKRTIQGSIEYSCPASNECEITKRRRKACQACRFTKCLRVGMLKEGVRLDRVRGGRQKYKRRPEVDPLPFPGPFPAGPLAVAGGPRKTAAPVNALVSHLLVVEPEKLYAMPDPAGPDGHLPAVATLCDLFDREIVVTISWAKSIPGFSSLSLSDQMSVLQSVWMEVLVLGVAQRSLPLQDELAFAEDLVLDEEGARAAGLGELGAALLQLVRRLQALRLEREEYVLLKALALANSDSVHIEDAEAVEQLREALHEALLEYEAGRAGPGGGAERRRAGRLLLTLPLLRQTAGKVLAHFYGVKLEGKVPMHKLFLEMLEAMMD
# Peroxisome proliferator-activated receptor gamma (Homo sapiens), sequence (P37231 whole entry, looked up, the tested form may be a part): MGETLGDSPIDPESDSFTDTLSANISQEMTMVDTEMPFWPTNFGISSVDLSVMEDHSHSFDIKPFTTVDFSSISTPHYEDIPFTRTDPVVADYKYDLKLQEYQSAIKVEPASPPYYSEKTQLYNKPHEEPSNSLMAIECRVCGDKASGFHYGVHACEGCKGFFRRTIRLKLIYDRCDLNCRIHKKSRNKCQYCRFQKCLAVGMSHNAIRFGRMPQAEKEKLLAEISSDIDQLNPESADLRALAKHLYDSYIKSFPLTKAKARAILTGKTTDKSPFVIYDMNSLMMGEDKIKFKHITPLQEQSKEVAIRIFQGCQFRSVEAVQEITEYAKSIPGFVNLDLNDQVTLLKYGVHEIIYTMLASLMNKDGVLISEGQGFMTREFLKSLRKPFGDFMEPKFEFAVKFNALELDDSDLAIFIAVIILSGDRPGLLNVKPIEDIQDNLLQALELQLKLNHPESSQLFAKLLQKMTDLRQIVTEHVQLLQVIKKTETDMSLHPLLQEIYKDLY
# Aryl hydrocarbon receptor (Homo sapiens), sequence (P35869 whole entry, looked up): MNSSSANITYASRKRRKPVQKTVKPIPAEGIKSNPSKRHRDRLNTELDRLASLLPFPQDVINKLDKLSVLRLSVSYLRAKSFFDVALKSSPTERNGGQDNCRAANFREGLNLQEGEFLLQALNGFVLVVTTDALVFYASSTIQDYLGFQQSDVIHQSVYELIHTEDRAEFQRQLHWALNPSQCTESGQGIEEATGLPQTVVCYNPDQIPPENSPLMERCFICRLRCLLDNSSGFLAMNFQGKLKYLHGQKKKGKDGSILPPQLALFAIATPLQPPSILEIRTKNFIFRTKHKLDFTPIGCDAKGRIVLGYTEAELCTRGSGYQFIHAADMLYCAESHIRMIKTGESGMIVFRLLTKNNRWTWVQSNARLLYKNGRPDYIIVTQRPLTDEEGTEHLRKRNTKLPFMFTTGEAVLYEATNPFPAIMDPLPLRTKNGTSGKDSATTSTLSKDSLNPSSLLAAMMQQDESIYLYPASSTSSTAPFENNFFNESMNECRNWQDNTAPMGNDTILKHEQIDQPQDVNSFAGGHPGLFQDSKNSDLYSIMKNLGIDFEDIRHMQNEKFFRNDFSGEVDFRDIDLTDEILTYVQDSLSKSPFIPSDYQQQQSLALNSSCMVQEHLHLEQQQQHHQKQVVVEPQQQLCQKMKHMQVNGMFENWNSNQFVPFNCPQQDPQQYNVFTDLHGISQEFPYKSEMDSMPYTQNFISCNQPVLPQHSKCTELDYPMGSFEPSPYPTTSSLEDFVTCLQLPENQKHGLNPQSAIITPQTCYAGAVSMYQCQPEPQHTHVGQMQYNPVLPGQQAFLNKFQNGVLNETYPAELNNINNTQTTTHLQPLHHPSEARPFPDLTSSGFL
smiles,measurement,setting,value
Clc1ccccn1,outcome,[1],inactive
same,outcome,[2],inactive
Cc1cc2nc3c(=O)[nH]c(=O)nc-3n(C[C@H](O)[C@H](O)[C@H](O)CO)c2cc1C,outcome,[1],inactive
same,AC50,[3],11.8 µM (active)
same,AC50,[4],24.1 µM (active)
same,AC50,[5],11 µM (active)
same,outcome,[6],inactive
CC(=O)OC(C)(C)Cc1ccccc1,outcome,[1],inactive
same,outcome,[7],inactive
same,outcome,[6],inactive
CCC(C)NC(N)=O (stereo not given),outcome,[8],inactive
CNC(=C[N+](=O)[O-])NCCSCc1csc(CN(C)C)n1,outcome,[2],inactive
CCCCCCCCCC/C=C/C1CC(=O)OC1=O (stereo not given),outcome,[1],inactive
same,outcome,[9],inactive
same,outcome,[10],inactive
same,outcome,[11],inactive
same,outcome,[12],inactive
same,outcome,[13],inactive
same,outcome,[14],inactive
same,outcome,[15],inactive
Oc1cccc2ccccc12,outcome,[1],inactive
same,outcome,[9],inactive
same,outcome,[10],inactive
same,outcome,[11],inactive
same,outcome,[12],inactive
same,outcome,[13],inactive
same,outcome,[14],inactive
same,outcome,[15],inactive
same,AC50,[3],39.1 µM (active)
same,AC50,[4],49.2 µM (active)
same,outcome,[16],inactive
same,outcome,[5],inactive
same,outcome,[7],inactive
same,outcome,[6],inactive
same,outcome,[2],inactive
O=C1NC(=O)C2CC=CCC12 (stereo not given),outcome,[3],inactive
same,outcome,[4],inactive
same,outcome,[5],inactive
same,outcome,[7],inactive
same,outcome,[6],inactive
NC(N)=Nc1nc(CSCCC(N)=NS(N)(=O)=O)cs1,AC50,[8],26.1 µM (active)
same,outcome,[17],inactive
same,outcome,[1],inactive
same,outcome,[2],inactive
COCCCN,outcome,[8],inactive
CC(C)CC(=O)CC(C)CC(C)C (stereo not given),outcome,[1],inactive
same,AC50,[9],30.1 µM (active)
same,AC50,[10],34.6 µM (active)
same,outcome,[11],inactive
same,outcome,[12],inactive
same,AC50,[13],37.2 µM (active)
same,outcome,[14],inactive
same,outcome,[15],inactive
O=C(O)/C=C\C(=O)O,outcome,[17],inactive
same,outcome,[3],inactive
same,outcome,[4],inactive
same,outcome,[16],inactive
same,outcome,[5],inactive
same,outcome,[7],inactive
same,outcome,[2],inactive
O=[N+]([O-])c1ccccc1C(F)(F)F,outcome,[8],inactive
same,outcome,[17],inactive
CCCCCCCCCCCCCCCCCC[N+](C)(C)C,outcome,[8],inactive
same,AC50,[17],33.8 µM (active)
same,AC50,[1],15.9 µM (active)
same,AC50,[9],1.34 µM (active)
same,AC50,[10],3.45 µM (active)
same,outcome,[11],inactive
same,outcome,[12],inactive
same,AC50,[13],3.73 µM (active)
same,AC50,[14],3.11 µM (active)
same,AC50,[15],3.28 µM (active)
O=C(O)/C=C/C(=O)O,outcome,[3],inactive
same,outcome,[4],inactive
same,outcome,[7],inactive
same,outcome,[6],inactive
same,outcome,[2],inactive
NC(=O)c1ccc([N+](=O)[O-])cc1Cl,outcome,[1],inactive
CC/C=C\CCO,outcome,[3],inactive
same,outcome,[4],inactive
same,outcome,[16],inactive
same,outcome,[5],inactive
same,outcome,[6],inactive
same,outcome,[2],inactive
CCc1cc(C(N)=S)ccn1,outcome,[2],inactive
OCCN(CCO)c1cccc(Cl)c1,outcome,[18],inactive
Sc1nc2ccccc2s1,outcome,[9],inactive
same,outcome,[10],inactive
same,outcome,[11],inactive
same,outcome,[12],inactive
same,AC50,[13],0.016 µM (active)
same,outcome,[14],inactive
same,outcome,[15],inactive
same,outcome,[3],inactive
same,outcome,[4],inactive
same,outcome,[16],inactive
same,outcome,[19],inactive
same,outcome,[20],inactive
same,outcome,[6],inactive
CC1(C)S[C@@H]2[C@H](NC(=O)[C@H](N)c3ccccc3)C(=O)N2[C@H]1C(=O)O,outcome,[18],inactive
CCCCOC(=O)COc1ccc(Cl)cc1Cl,outcome,[5],inactive
same,outcome,[19],inactive
same,outcome,[20],inactive
same,outcome,[7],inactive
same,outcome,[6],inactive

# From PubChem BioAssay (EPA / NIEHS)
